# PubChem BioAssay (NCATS)
# Records with an inconclusive call do not appear. A call without a number means that no potency is given here. Activity calls are given as the source filed them. Unless noted, the call rests on the fitted dose curve; in most records, active means well fitted curve in the direction sought with a large enough effect; inconclusive means small, poorly fitted or top-dose-only effect, or another doubt; inactive means no such curve, though single readings can be large; an effect the other way counts as inactive or inconclusive.
# How the values were obtained:
# [1] = target: Guanine nucleotide-binding protein G(i) subunit alpha-1 (Homo sapiens) (UniProt P63096); assay: qHTS Assay for Inhibitors of RGS12 GoLoco Motif Activity (Green Fluorophore) (AID 879); details: Galphai1/FITC-RGS12 GoLoco peptide, fluorescence polarization; series mostly up to 57.1 µM;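 further: negative values mean loss of peptide binding seen as reduced polarization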
# Procedure, shortened: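 A drop in FITC polarization marked displacement of the FITC-tagged RGS12 GoLoco peptide (10 nM) from Gαi1 (50 nM). Compounds were incubated 10 min at room temperature in Tris pH 7.5 buffer containing 150 mM NaCl, 0.1 mM GDP and 0.05% NP40; unlabeled peptide titration served as control.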
# [2] = target: Pyruvate kinase (Leishmania mexicana) (UniProt Q27686); assay: qHTS Validation Assay for Inhibitors of Leishmania Mexicana Pyruvate Kinase (AID 945); further: potency means the concentration at half of the fitted maximal effect; details: purified L. mexicana pyruvate kinase, enzyme activity, E451W mutant enzyme; series mostly up to 57.5 µM
# Procedure, shortened: (§1)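 Read-out: luminescence from PKLight stop/detection reagent, data normalized to DMSO. Reaction: 0.2 nM E451W LmPYK, 0.5 mM PEP, 0.1 mM ADP, pH 7.2, 1 h room temperature.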
# [3] = target: Pyruvate kinase PKM (Homo sapiens) (UniProt P14618); assay: qHTS Assay for Activators of Human Muscle Pyruvate Kinase (AID 954; active means well fitted curve in the direction sought with a large enough effect, not every such curve was filed as active); details: purified human muscle pyruvate kinase, luciferase-coupled luminescence, 1 h; series mostly up to 57.5 µM
# Procedure, shortened: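 Screening used highly purified human pyruvate kinase M2 under submaximal activity, with PEP at its Km and ADP below Km. After an hour at room temperature, ATP was read by luciferase luminescence.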
# [4] = target: Pyruvate kinase PKM (Homo sapiens) (UniProt P14618); assay: qHTS Assay for Inhibitors of Human Muscle Pyruvate Kinase (AID 958); details: purified human PKM enzyme activity
# Procedure, shortened: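 Luminescence from a luciferase ATP-detection/stop reagent reported PKM2 activity. Reactions contained 0.1 nM purified human enzyme, 0.5 mM PEP, 0.1 mM ADP and 7 mM MgCl2 at pH 7.2, run 1 h at RT.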
# [5] = target: Pyruvate kinase (Leishmania mexicana) (UniProt Q27686); assay: qHTS Validation Assay for Activators of Leishmania Mexicana Pyruvate Kinase (AID 959); details: purified L. mexicana pyruvate kinase, enzyme activity; series mostly up to 57.5 µM
# Procedure, shortened: as §1
# [6] = target: alpha-glucosidase (Oryza sativa, rice) (UniProt Q653V4); assay: Counterscreen for Glucocerebrosidase Inhibitors: qHTS Assay for Rice alpha-Glucosidase at pH 5.0 (AID 997); details: rice alpha-glucosidase enzyme activity; series mostly up to 76.9 µM
# Procedure, shortened: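 Endpoint fluorogenic assay at pH 5.0: compounds (0.7 nM to 77 uM) titrated against 4 nM rice enzyme and 400 uM 4-MU-alpha-glucoside for 20 min at room temperature; NaOH/glycine stop, read ex 365/em 440 nm, Hill-fitted AC50.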
# [7] = target: DNA dC->dU-editing enzyme APOBEC-3G (Homo sapiens) (UniProt Q9HC16); assay: qHTS for inhibitors of Vif-A3G interactions: Validation (AID 588379); details: Vif-A3G protein interaction assay; series mostly up to 46.1 µM
# Procedure, shortened: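 Yellow fluorescence (Ex 488, Em 500-530) of Vif-coexpressing HeLa A3G-eYFP cells, scanned by Acumen cytometer, reports blocked A3G degradation. Cells plated at 700/well overnight at 37 deg C before compound addition, then a further overnight compound incubation at 37 deg C.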
# [8] = S16 Schwann cell viability assay (CellTiter-Glo assay) (AID 624031); details: S16 rat Schwann cells viability, 24 h; series mostly up to 57.5 µM;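 further: cellular ATP luminescence as a viability measure; nearly all actives have a fitted effect of over 70% in size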
# Procedure, shortened: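 This viability control uses native rat S16 Schwann cells grown in DMEM plus 10% FBS. After a 24 h compound treatment at 37 °C, CellTiter-Glo luminescence reports ATP content, scaled against DMSO-treated and cell-free wells.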
# [9] = S16 Schwann cell PMP22 intronic element firefly luciferase assay (AID 624032); details: S16 rat Schwann cells, PMP22 element FLuc, 24 h; series mostly up to 57.5 µM; further: nearly all actives have a fitted effect of over 30% in size
# Procedure, shortened: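 Rat S16 Schwann cells stably carrying a PMP22 intronic element-driven Fluc reporter were seeded overnight, then exposed to compounds for 24 h at 37 °C. Luminescence was normalized to PTC124 (positive control) and DMSO (0% activity).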
# [10] = tested on: CP260; assay: qHTS profiling for inhibitors of Plasmodium falciparum proliferation (AID 504749); further: nearly all actives have a fitted effect of over 60% in size; details: P. falciparum in erythrocytes, SYBR Green DNA, 72 h; series mostly up to 28.7 µM
# Procedure, shortened: (§2)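 Quantitative HTS: compounds pinned into medium, infected erythrocytes added (0.3% parasitemia, 2.5% hematocrit), 72 h culture at 37 C under 5% CO2. Saponin/Triton lysis with SYBR Green I, overnight RT, then fluorescence read.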
# [11] = tested on: CP297; assay: as above; details: P. falciparum in erythrocytes, SYBR Green DNA, 72 h; series mostly up to 28.7 µM
# Procedure, shortened: as §2
# [12] = tested on: CP315; assay: as above; details: P. falciparum in erythrocytes, SYBR Green DNA, 72 h; series mostly up to 28.7 µM
# Procedure, shortened: as §2
# [13] = tested on: DIV14; assay: as above; details: P. falciparum in erythrocytes, SYBR Green DNA, 72 h; series mostly up to 28.7 µM
# Procedure, shortened: as §2
# [14] = tested on: JCK; assay: as above; details: P. falciparum in erythrocytes, SYBR Green DNA, 72 h; series mostly up to 28.7 µM
# Procedure, shortened: as §2
# [15] = tested on: TAB165; assay: as above; details: P. falciparum in erythrocytes, SYBR Green DNA, 72 h; series mostly up to 28.7 µM
# Procedure, shortened: as §2
# Chain of Pyruvate kinase (Leishmania mexicana) (Q27686 2-499 E452W): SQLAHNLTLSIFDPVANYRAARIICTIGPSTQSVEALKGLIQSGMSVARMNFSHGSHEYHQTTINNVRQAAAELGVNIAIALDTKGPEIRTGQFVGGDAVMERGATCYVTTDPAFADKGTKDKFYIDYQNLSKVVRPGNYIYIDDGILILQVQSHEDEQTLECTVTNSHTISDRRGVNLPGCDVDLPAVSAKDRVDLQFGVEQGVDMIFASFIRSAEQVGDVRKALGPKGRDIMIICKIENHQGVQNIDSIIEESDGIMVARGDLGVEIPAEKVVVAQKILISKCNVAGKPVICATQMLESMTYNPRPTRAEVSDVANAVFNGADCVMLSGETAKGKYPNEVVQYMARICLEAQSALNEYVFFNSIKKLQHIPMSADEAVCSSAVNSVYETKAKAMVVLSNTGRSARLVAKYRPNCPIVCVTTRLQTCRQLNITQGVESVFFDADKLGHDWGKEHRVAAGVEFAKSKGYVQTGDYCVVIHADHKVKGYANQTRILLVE
# Chain of Pyruvate kinase PKM (Homo sapiens) (P14618 whole entry, looked up): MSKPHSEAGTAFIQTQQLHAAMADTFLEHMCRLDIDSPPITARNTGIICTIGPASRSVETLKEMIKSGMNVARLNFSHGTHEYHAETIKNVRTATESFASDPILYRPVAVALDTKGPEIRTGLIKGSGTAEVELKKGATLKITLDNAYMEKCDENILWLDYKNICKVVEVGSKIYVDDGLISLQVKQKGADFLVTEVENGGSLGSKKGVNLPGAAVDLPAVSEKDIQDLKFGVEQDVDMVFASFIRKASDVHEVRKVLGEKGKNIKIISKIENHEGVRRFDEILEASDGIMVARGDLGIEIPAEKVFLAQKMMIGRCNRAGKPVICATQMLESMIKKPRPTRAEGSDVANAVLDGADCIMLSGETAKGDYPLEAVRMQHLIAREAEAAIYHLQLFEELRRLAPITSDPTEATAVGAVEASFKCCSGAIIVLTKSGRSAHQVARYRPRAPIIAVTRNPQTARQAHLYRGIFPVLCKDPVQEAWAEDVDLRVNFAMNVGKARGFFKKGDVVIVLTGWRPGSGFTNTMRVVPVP
# Chain of DNA dC->dU-editing enzyme APOBEC-3G (Homo sapiens) (Q9HC16 whole entry, looked up): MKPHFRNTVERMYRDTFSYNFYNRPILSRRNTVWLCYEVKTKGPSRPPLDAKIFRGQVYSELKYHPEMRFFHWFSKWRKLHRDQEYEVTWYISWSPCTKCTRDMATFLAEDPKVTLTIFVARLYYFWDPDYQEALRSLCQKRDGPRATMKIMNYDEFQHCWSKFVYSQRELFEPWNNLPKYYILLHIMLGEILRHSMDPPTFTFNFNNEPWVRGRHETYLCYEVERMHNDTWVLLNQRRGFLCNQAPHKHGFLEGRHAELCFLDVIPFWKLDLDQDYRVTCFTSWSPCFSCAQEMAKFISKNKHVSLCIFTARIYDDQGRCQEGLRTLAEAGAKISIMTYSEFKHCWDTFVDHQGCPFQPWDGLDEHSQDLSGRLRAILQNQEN
# Chain of Guanine nucleotide-binding protein G(i) subunit alpha-1 (Homo sapiens) (P63096 whole entry, looked up): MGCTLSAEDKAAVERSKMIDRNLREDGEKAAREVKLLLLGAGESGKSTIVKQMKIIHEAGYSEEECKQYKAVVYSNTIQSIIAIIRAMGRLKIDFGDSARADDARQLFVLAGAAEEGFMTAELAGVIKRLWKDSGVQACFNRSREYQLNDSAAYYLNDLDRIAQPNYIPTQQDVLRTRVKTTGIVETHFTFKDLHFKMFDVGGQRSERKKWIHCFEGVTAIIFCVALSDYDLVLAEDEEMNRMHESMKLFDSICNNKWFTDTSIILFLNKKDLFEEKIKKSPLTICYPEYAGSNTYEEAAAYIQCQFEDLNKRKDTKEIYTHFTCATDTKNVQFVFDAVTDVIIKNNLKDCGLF
structure (smiles),measurement,setting,value
Oc1ccc(/C=C\c2cc(O)cc(O)c2)cc1,outcome,[1],inactive
same,Potency,[2],2510 nM (active)
same,outcome,[3],inactive
same,Potency,[4],3160 nM (active)
same,outcome,[5],inactive
same,outcome,[6],inactive
same,outcome,[7],inactive
same,outcome,[8],inactive
same,Potency,[9],inactive
same,Potency,[10],inactive
same,Potency,[11],inactive
same,Potency,[12],inactive
same,Potency,[13],inactive
same,Potency,[14],inactive
same,Potency,[15],inactive
